Rows were chosen to be rich in hits. Some 5.7% of all compounds tested hit in one or more screens of this group.
GLP1R cytotox: cytotoxicity in counter-screen for GLP-1R inverse agonists; HEK293 cAMP-luciferase reporter cells, luminescence, 24 h; Potency, µM (series often up to 38.3 µM), inactives show at the top dose activity change, negative = inhibition, usual class: inhibitors; 0.13% of 410,000 active;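 also: loss of luciferase light is scored as toxicity; potency is read from the fitted curve at half-maximal effect; % is scaled to controls: 0 for no effect and ±100 for the full control effect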
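Luminescence readout: signal drop marks cytotoxicity. Plated cells grew 12 h at 37 °C, 5% CO2, received 23 nL compound for 24 h, then got luciferase reagent, read after 12 min at RT.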
GLP-1R agonist: GLP-1 receptor (human) agonism; AID 624172; HEK293 GLP-1R CRE-luciferase, luminescence, 4-6 h; cells express a hypersensitive GLP-1R form; 0.007% of 380,000 active; P43220; Potency, µM (series often up to 45.6 µM), for the others: top-dose activation, hits mostly activators; also: potency is read from the fitted curve at half-maximal effect; % of control where 0% means no effect
GLP-1R inv ag: inverse agonists of human GLP-1 receptor. HEK293 GLP-1R CRE-luciferase, luminescence, 24 h; GLP-1R form is constitutively active. 1.6% of 410,000 active. Potency, µM (doses to about 38.3 µM), inactives show top-dose activity change, negative = inhibition, actives largely listed as inhibitors; also: potency is read from the fitted curve at half-maximal effect; % is scaled to controls: 0 for no effect and ±100 for the full control effect; nearly all actives have a fitted effect of over 55% in size
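qHTS in 1536-well format: reporter HEK293 cells expressing constitutive GLP-1R activity in DMEM + 10% Nu serum, 24 hr with compounds at 37 deg C, luminescence read after 12 min with detection reagent.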
DRD3 agonist: activates the human D3 dopamine receptor; max activation, %; D3R DiscoveRx beta-arrestin cells, luminescence, 90 min; 0.58% of 410,000 active; P35462; AID 652048; in the data active = max activation above about 30%; also: 0% is about no effect
Target sequence (P35462 whole entry, looked up): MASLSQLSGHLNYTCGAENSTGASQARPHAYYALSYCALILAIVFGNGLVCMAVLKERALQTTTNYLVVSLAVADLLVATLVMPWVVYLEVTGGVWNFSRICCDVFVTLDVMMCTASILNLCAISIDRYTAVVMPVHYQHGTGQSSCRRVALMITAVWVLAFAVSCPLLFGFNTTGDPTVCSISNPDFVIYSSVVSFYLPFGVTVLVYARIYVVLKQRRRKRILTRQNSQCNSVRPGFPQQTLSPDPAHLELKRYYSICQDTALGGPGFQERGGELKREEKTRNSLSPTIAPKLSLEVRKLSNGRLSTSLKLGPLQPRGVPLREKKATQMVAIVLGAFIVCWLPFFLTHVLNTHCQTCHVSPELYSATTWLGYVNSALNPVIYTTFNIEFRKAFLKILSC
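Cells at 1500/well, incubated overnight, then treated with pinned compounds (dopamine as control) for 90 min at 37 degrees C. DiscoveRx reagent added for 30 - 60 minutes at room temperature; luminescence read.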
ClpP mod: qHTS Assay for Activators of ClpP; 1.9% of 340,000 active; ATP-dependent Clp protease proteolytic subunit (Bacillus subtilis (strain 168)), P80244; purified B. subtilis ClpP, FRET peptide cleavage, 20 min; Potency, µM (top dose mostly 57.5 µM), for the others: at the highest dose activity change, negative = active; active = well fitted falling curve with a large enough effect; inconclusive = small, poorly fitted or top-dose-only effect; inactive = no such curve, though single readings can be large or run the other way; also: potency is read from the fitted curve at half-maximal effect; the source files actives as falling curves though it sought activators and does not explain the sign; nearly all actives have a fitted effect of over 65% in size
Target sequence (P80244 whole entry, looked up): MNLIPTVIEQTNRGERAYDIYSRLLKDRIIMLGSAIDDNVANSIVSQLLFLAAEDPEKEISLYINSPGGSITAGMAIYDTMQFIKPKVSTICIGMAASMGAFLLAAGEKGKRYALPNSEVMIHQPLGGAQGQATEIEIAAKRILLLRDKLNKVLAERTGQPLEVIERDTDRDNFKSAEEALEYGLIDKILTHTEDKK
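Purified B. subtilis ClpP, 10 microg/mL final in Tris/HCl pH8 with KCl, BSA, glycerol and Tween-20, cleaved an Abz/nitrotyrosine-quenched decapeptide. Fluorescence (ex 320, em 430) was read at 0 and 20 min at room temperature. Delta was normalized to 5.8 microM ADEP and DMSO/no-enzyme controls.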
DRD3 antagonist: antagonists of human D3 dopamine receptor; P35462; D3R cells, DiscoveRx beta-arrestin luminescence, antagonist mode; hits give low values; max response, negative = inhibition, %; 2.5% of 360,000 active; AID 652054; in the data active = max response below about -50%; inconclusive = no clear call, values can overlap the other calls; also: % is scaled to controls: 0 for no effect and ±100 for the full control effect
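Cells expressing the human receptor were seeded at 1500 cells/well, incubated overnight at 37 degrees C in 5% CO2, then exposed to library compounds with dopamine controls for 90 minutes at 37 degrees C before luminescent detection.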
The depositor's hits bear a star; u = inconclusive; x = not tested or not shown; ! = repeats disagree; [ ] = remark or other dose. Unless noted, calls follow the shape of the dose curve; as a rule, active = well fitted curve in the direction sought with a large enough effect; inconclusive = small, poorly fitted or top-dose-only effect, or another doubt; inactive = no such curve, though single readings can be large; an effect the other way counts as inactive or inconclusive.

SMILES	GLP1R cytotox	GLP-1R agonist	GLP-1R inv ag	DRD3 agonist	ClpP mod	DRD3 antagonist
Oc1c(Cl)cc(Oc2cc(Cl)c(O)c(CN3CCOCC3)c2)cc1CN1CCOCC1	3.8%	13.6%	11.2µM*	-0.6	x	0.4
CCC1Nc2ncnc(N3CCOCC3)c2N(Cc2ccc(OC)cc2)C1=O (centres undefined)	2.2%	-1.8%	16.7%	9.8	-2.7%	3.0
Cc1ccc(Nc2cc(C(=O)NCc3cccs3)c3ccccc3n2)c(C)c1	-10.1%	x	2µM*	-12.3	4.6%	x
COc1ccc2nc3oc(C(=O)N4CCN(c5cc(C)ccc5C)CC4)cc3cc2c1	4.4%	1.5%	-6.8%	-1.6	-14.6%	x
Oc1ccc(-c2ccccc2)cc1CN1CCCCCC1	-12.4%	-2.1%	u	-18.5	x	-92.8*
Cc1c(N)nc([C@@H](CC(N)=O)NC[C@H](N)C(N)=O)nc1C(=O)N[C@H](C(=O)N[C@@H](C)[C@@H](O)[C@@H](C)C(=O)N[C@H](C(=O)NCCc1nc(-c2nc(C(=O)NCCCN[C@H](C)c3ccccc3)cs2)cs1)[C@H](C)O)[C@@H](O[C@H]1O[C@@H](CO)[C@H](O)[C@@H](O)[C@H]1O[C@H]1O[C@@H](CO)[C@@H](O)[C@H](OC(N)=O)[C@H]1O)c1cnc[nH]1	x	-5.4%	x	x	x	x
Cc1ccc(Nc2nc(CSc3nnc(-c4cccnc4)n3-c3ccccc3C)cs2)cc1	-22.4%	3.4%	u	1.7	28.2µM*	13.8
Cc1cccc(C(=O)NCCN2CCN(c3ccccc3)CC2)c1	21.2%	3.4%	u	15.9	-3.7%	u
C/C=C(\C)CN1CCN(c2cccc(C)c2C)CC1	8.9%	-3.4%	8.1%	-27.5	-1.9%	-88.4*
Cc1cccc(C2=NN(c3ccc(Br)cc3)[C@@H](C(=O)N3CCOC3=O)[C@@H]2c2ccc(F)cc2)c1	62.3%	-2.9%	8.91µM*	-4.6	4.5%	0.0
O=C(Nc1ccccc1)Nc1ccc(Cl)c(S(=O)(=O)N2CCOCC2)c1	-17.0%	11.8%	u	-10.8	x	-50.9*
C=CCn1c(=S)[nH]c2cc(C(=O)NCCc3ccc(S(N)(=O)=O)cc3)ccc2c1=O	1.3%	5.7%	10.8%	1.4	-6.0%	0.0
COc1ccc(N2CCN(Cc3cc(=O)oc4cc5c(cc34)CCCC5)CC2)cc1	-13.3%	0.2%	3.5%	-3.5	-4.5%	13.0
Cc1ccccc1Nc1nnc(SCC(=O)Nc2ccccc2[N+](=O)[O-])s1	-5.7%	15.9%	-7.9%	-17.3	31.6µM*	-1.2
CCC(=O)Nc1c(C#N)c2nc3ccccc3nc2n1C1CCCCC1	16.6%	1.6%	u	4.3	-18.9%	12.8
CCOc1ccc(/C=C2/SC(=S)N(n3c(C)ccc3C)C2=O)cc1	-25.7%	-12.9%	7.08µM*	1.9	0.8%	-23.6
Cc1ccc(CS(=O)(=O)c2ncc(Cl)c(C(=O)Nc3ccc(OC(F)F)cc3)n2)cc1	-3.2%	-5.1%	u	-32.9	x	-63.3*
Cc1ccc2[nH]c3c(c2c1)CCCC3C(N)=O (centres undefined)	91.3%	1.0%	0.3%	-1.2	-12.1%	-8.4
Cc1cccc2cc(CN(Cc3nnnn3C3CCCCC3)C3CCCC3)c3nnnn3c12	-14.5%	-3.3%	0.8%	-8.5	-2.7%	-64.8*
CNC(=O)c1cc(C)c(-c2ccccc2)s1	1.9%	18.0%	2.8%	-9.1	31.6µM*	30.8
CC(C)C(=O)Nc1ccc2c(c1)C(=O)N(CCC(=O)O)C2=O	21.1%	-3.6%	0.4%	-4.6	28.2µM*	7.8
COc1ccc(NC(=O)c2cc(-c3cc(F)ccc3OC(C)C)n[nH]2)c(OC)c1	-10.2%	2.2%	u	1.3	-15.5%	42.5
CCCCCCCCN1C(=O)[C@H](CC(=O)NCc2cccc(C(F)(F)F)c2)C[C@@]2(C(=O)OCC)CCC=C12	-10.9%	x	u	-7.4	0.5%	14.0
COc1ccc(-c2cc(C(=O)NC(Cc3cc4ccccc4[nH]3)C(=O)O)c(C)o2)cc1OC (centres undefined)	-2.6%	7.5%	9.6%	36.4*	x	4.3
CCCCNC(=S)Nc1ccccc1Cc1ccccc1	u	6.9%	11.2µM*	-2.4	-4.0%	-3.1
SMILES	GLP1R cytotox	GLP-1R agonist	GLP-1R inv ag	DRD3 agonist	ClpP mod	DRD3 antagonist
O=C(Nc1ccc(F)cc1)C(c1ccccc1OC(F)(F)F)N1CCN(C(=O)c2ccco2)CC1 (centres undefined)	-5.1%	x	-28.8%	-12.4	-22.2%	0.0
COc1cc(CNc2ccc3[nH]c(=O)[nH]c3c2)cc(Cl)c1OCc1ccc(F)cc1	11.1%	x	1.1%	4.1	9.0%	x
Oc1ccc(C2Nc3cccc4cccc(c34)N2)c(O)c1	-9.2%	-21.0%	9.6%	-1.4	31.6µM*	u
O=C(c1cccc(Cl)c1)N1CCN(CCCc2ccccc2)CC1	0.3%	-3.8%	u	32.9*	-1.0%	-18.0
Cc1ccc(NC(=O)C2CC(=O)N(Cc3ccccc3)C2)cc1S(=O)(=O)N1CCCCCC1 (centres undefined)	u	-3.2%	u	1.7	-3.2%	-6.2
c1ccc(CO/N=C(\c2ccc(C3CC3)nc2)C2CC2)cc1	1.6%	-1.8%	7.94µM*	16.0	x	1.4
O=C(Nc1cc(C(F)(F)F)ccc1F)C1Cc2c(-c3ccccc3Oc3ccccc3)ccnc2O1 (centres undefined)	-16.3%	-0.2%	u	5.3	-16.2%	9.0
CCOc1ccc(OCCOc2cccc(C(F)(F)F)c2)cc1	3.6%	5.0%	0.5%	-4.8	3.5%	-3.8
O=C(C1=C[C@@H](c2csc3ccccc23)C[C@@H](OCc2ccc(CO)cc2)O1)N1CCN(Cc2ccc3c(c2)OCO3)CC1	-9.7%	4.4%	u	-18.5	-4.6%	u
Cc1ccc(-c2nnn3c2nc(NCCc2ccc(S(N)(=O)=O)cc2)c2ccccc23)cc1	6.0%	10.5%	26.5%	2.6	1.2%	7.0
Cc1c(N=C2SCC(=O)N2/N=C/c2ccccc2Cl)c(=O)n(-c2ccccc2)n1C	14.5%	2.7%	-28.5%	2.2	-3.7%	-14.2
CC(C)[C@H](NC(=O)c1ccccc1Cl)C(=O)OCc1cc([N+](=O)[O-])cc2c1OCOC2	-3.2%	-0.2%	-7.4%	1.4	22.4µM*	0.6
COc1cccc(-c2nn(C)c3sc(C(=O)NCCc4ccc(Cl)cc4)cc23)c1	-8.4%	x	-22.0%	5.3	4.2%	x
O=C(O)c1ccccc1-c1c2cc(I)c(=O)c(I)c-2oc2c(I)c(O)c(I)cc12	u	-0.4%	-14.8%	-28.7	-3.3%	-61.7*
Cc1ccc(C)c(N2CCN(C(=O)Cn3c(-c4cccs4)cc4ccccc43)CC2)c1	5.6%	x	u	1.0	15.8µM*	x
COc1ccc(NC(=O)c2cc(-c3cc(Cl)ccc3OC)n[nH]2)cc1OC	-19.3%	-0.8%	u	5.5	-2.4%	27.4
COc1ccc(NC(=O)c2ccc3c(=O)n(-c4ccc(OC)cc4OC)c(=S)[nH]c3c2)c(OC)c1	1.6%[7.66 µM]	-3.9%	1.1%[7.66 µM]	-1.1	0.9%	-1.6
COc1ccc(CN2C[C@H]3CCCN3c3cc(Br)ccc3S2(=O)=O)cc1	-24.7%	14.7%	0.891µM*	-36.9	-1.5%	u
CSc1ccc(OC2CCN(Cc3ccccc3)CC2)cc1	13.7%	6.7%	u	-7.7	-2.7%	-50.5*
